Experimental data as given in PubChem BioAssay (Tox21).
Results filed as inconclusive are left out. Values without a mark were called inactive. The call rests on the fitted dose curve.

biological target: Thyrotropin receptor (Homo sapiens) (UniProt P16473); assay: qHTS assay to identify small molecule agonists of the thyroid stimulating hormone receptor (TSHR) signaling pathway (AID 1224843); conditions: TSHR-HEK293 cells, cAMP HTRF, agonist mode, 30 min; series mostly up to 92.4 µM; activation: at the top concentration; further: nearly all actives have a fitted effect of over 45% in size
Sequence (P16473 whole entry, looked up): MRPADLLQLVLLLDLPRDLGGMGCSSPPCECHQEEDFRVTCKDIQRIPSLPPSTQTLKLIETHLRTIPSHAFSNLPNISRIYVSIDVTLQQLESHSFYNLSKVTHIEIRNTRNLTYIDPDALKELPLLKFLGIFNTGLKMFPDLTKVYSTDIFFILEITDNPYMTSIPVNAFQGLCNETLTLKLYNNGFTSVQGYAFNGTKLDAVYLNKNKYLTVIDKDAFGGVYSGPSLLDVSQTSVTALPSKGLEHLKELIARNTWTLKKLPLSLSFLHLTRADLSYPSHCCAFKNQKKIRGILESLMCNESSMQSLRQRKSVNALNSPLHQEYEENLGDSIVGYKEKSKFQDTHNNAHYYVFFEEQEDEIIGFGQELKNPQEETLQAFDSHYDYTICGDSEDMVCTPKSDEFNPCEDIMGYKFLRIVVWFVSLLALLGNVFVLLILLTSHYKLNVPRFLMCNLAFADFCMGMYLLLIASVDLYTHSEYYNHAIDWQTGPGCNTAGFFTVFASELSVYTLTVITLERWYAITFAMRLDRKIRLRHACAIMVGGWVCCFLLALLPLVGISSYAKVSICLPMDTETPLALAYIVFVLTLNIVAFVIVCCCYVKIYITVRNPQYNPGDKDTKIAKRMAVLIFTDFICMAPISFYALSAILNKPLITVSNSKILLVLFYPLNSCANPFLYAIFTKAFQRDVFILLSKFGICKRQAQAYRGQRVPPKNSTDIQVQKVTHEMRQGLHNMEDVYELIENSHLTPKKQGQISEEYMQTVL
Text: National Center for Advancing Translational Sciences [NCATS]
NIH Chemical Genomics Center [NCGC]
U.S. Environmental Protection Agency [EPA]
National Institutes of Environmental Health Sciences [NIEHS]
National Toxicology Program [NTP]
U.S. Food and Drug Administration [FDA]
TSHR is the receptor for thyrotropin (thyroid stimulating hormone or TSH), a member of the glycoprotein hormone family. TSH is released by the anterior pituitary gland and is the main regulator of thyroid gland growth and development. Upon binding circulating thyrotropin, a G-protein signal cascade activates adenylyl cyclase and […] cAMP concentration is increased. cAMP is a key second messenger involved extensively in cellular signal transduction pathways associated with the majority of G-protein coupled receptors (GPCRs). The activation of these GPCRs by neurotransmitters, lipids, nucleotides, peptides and hormones results in the activation or the inhibition of plasma membrane-bound adenylate cyclase through heterotrimeric G-proteins. A cell-based TSHR assay was used to screen the Tox21 10K library for compounds that can modulate TSHR in agonist mode.
Tox21 Assay Protocol Summary:
TSHR-Hek293 cells were dispensed at 800 cells/4uL/well in 1536-well white plates using a Multidrop dispenser. […] The plates were incubated at room temperature for 30 min. 2.5 ul/well of cAMP-d2 and 2.5ul/well of anti-cAMP-cryptate was added respectively into the assay plates using a Flying Reagent Dispenser. After 1 hr incubation at room temperature, the fluorescence intensity in the plates was measured using an Envision plate reader. Each test compound was measured at 15 concentrations and in triplicates.
On the % scale 0 is the no-effect control and ±100 the full control effect.

| SMILES | activation |
| --- | --- |
| CC(O)CC(C)O (stereo not given) | -5.06% |
| COC(=O)c1cccc(Cl)c1 | 2.61% |
| Cc1ccc(N)cc1S(=O)(=O)O | 2.88% |
| C=CCCCC | 7.23% |
| CC(O)COC(C)(C)C (stereo not given) | -3.2% |
| CC(=O)Nc1ccc(OC(=O)c2ccccc2OC(C)=O)cc1 | 3.05% [at 42.5 µM] |
| C=CC(=O)CCCCC | -0.676% |
| Nc1nnnn1-c1ccccc1 | 3.38% [at 42.5 µM] |
| CC1(C)[C@H]2CC[C@](C)(C2)[C@H]1O | 21.8% |
| CCCCOC(=O)[C@H](C)O | 9.82% |
| CCCC(CC)c1ccccc1 (stereo not given) | 3.29% |
| N#CCC(=O)NN | 4.52% [at 42.5 µM] |
| C[Si]1(C)O[Si](C)(C)O[Si](C)(C)O[Si](C)(C)O[Si](C)(C)O1 | 5.14% |
| CCCCOCC(C)O (stereo not given) | -11.4% |
| CC(C)OC(=O)OCOP(=O)(CO[C@H](C)Cn1cnc2c(N)ncnc21)OCOC(=O)OC(C)C | -0.397% [at 42.5 µM] |
| Cc1ccnc(N)c1 | 1.99% |
| CC(N)CCCC(C)(C)O (stereo not given) | 2.09% [at 42.5 µM] |
| NCC1(Cc2noc(=O)[nH]2)CCCCC1 | 1.17% |
| Nc1nc(-c2ccccc2)c(Br)c(=O)[nH]1 | -0.946% [at 42.5 µM] |
| Cc1ccc(C(C)NC(=O)[C@@H](NC(=O)OC(C)C)C(C)C)cc1 (stereo not given in full) | 0.313% |

| SMILES | activation |
| --- | --- |
| CCCCCC/C=C/C(=O)OC | 1.35% |
| O=C1OCCO1 | 10.3% |
| O=C1c2ccccc2C(=O)c2cc(Cl)ccc21 | -6.72% [at 8.39 µM] |
| CN(C)CCCCl | 7.09% |
| CCOC(=O)CC1(C)OCC(C)O1 (stereo not given) | 0.988% |
| CC1=NN(c2ccc(S(=O)(=O)O)cc2)C(=O)C1 | 1.93% |
| N#Cc1cscn1 | 0.692% |
| CC(C)COC(=O)c1ccccc1 | -5.41% |
| C=C(C)c1cccc(C(C)(C)N=C=O)c1 | -1.41% |
| C[C@H]1[C@@H](c2ccccc2)NC(=O)N1C | 4% |
| COC(C)(OC)OC | -9.4% |
| OC[C@H]1O[C@@H](O[C@@H]2[C@@H](CO)O[C@](O)(CO)[C@H]2O)[C@H](O)[C@@H](O)[C@H]1O | 6.97% [at 42.5 µM] |
| CCCCCCCCCCCCCCC(=O)NC(CO)CCCCCCCCCCCCCC (stereo not given) | 2.59% |
| Cc1c(Cl)cccc1Cl | 11.2% |
| COC(=O)CCCCC(=O)O | -5.04% |
| O=C(O)c1cc2ccccc2nc1C(=O)O | -0.487% |
| CCN1CCCC1CN (stereo not given) | 7.65% [at 42.5 µM] |
| CN(C)CC/C=C1/c2ccccc2COc2ccc(CC(=O)O)cc21 | -2.04% [at 42.5 µM] |
| CCC/C=C(\C=O)CC | -9.73% |
| O=C1NC(c2ccccc2)(c2ccccc2)C(=O)N1COP(=O)(O)O | 2.36% [at 42.5 µM] |
